CRFBP-R2 block: blocks CRF-induced signaling of the CRF-BP/CRF-R2 complex; inhibition, % at 11.8 µM; hit rate 0.59% among 350,000; HEK293 CRF-R2/CRF-BP, CRF-induced calcium fluorescence;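 active = inhibition of the ligand-induced calcium signal above about 50% at the single tested concentration, limit read from the data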
PfGluPho inh: PfG6PD (Plasmodium falciparum) enzyme inhibition. PfGluPho enzyme, NADPH resazurin-diaphorase fluorescence. inhibition, % at 20 µM. hit rate 0.78% among 350,000. AID 504690;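 active = inhibition reaching at least a set limit at 20 µM in the primary screen, cut at about 59% in these data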;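 note: 0% = DMSO wells with substrate and 100% = DMSO wells lacking glucose-6-phosphate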
FAS-TE inh: inhibitors of human fatty acid synthase thioesterase domain; hit rate 0.67% among 360,000; inhibition, % at 15 µM; AID 602261; recombinant FAS-TE, OMFH fluorogenic substrate, fluorescence endpoint;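 active = compounds whose normalised, plate-corrected inhibition of enzyme fluorescence in the single-dose primary screen is 50% or more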;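 note: 0% = DMSO with enzyme and 100% = substrate without enzyme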
CRFBP-R2 agonist: CRF-BP/CRF-R2 complex agonism; HEK293 CRF-R2/CRF-BP, calcium dye fluorescence (FLIPR); percent of saturating CRF peptide response; hit rate 0.46% among 350,000; activation, % at 13.2 µM;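 active = activation of at least 50%, plus an integration ratio under a set limit after plate pattern correction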;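 note: plate controls were neutral control wells without compound for no effect and CRF at EC100 for full effect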
H9c2 protect: myocardial damage modulation in H9c2 cells | H9c2 cardiomyocytes, H2O2 injury protection, ATPLite, 2 h | protection from H2O2 cell death, % at 20 µM | hit rate 0.63% among 360,000;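 active = compounds giving at least 50% protection of heart cells from peroxide-induced death in the single-dose screen, raw or plate-pattern-corrected value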;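 note: 0% = DMSO wells with peroxide and 100% = DMSO wells without peroxide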
aDG glyco act: increases alpha dystroglycan glycosylation; Pro5-aDG cells, alpha-DG glycosylation AlphaScreen (IIH6); 0% Pro5, 100% B10-LARGE cell signal; activation, % at 10 µM; hit rate 0.22% among 360,000; AID 624168;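 active = activation of at least 8% versus controls, or a plate z-score of at least 8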;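 note: Pro5 are CHO cells carrying HIG-tagged alpha-DG that lacks glycosylation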
An asterisk follows results filed as active. Only some compounds are listed: those with a hit (about 3.2% of all), similar ones and a draw of the others.

Screening Cc1ccc(S(=O)(=O)CC(=O)NCc2ccc(Cl)cc2)cc1 returned CRFBP-R2 block 1, PfGluPho inh 4, FAS-TE inh -7, CRFBP-R2 agonist 0, H9c2 protect -2 and aDG glyco act 0.
Screening Cc1cc(=O)oc2cc(OCC(=O)NC3CCCCC3)ccc12 returned CRFBP-R2 block -5, PfGluPho inh 24, FAS-TE inh 3, CRFBP-R2 agonist -2, H9c2 protect 6 and aDG glyco act 0.
For COc1ccccc1NC(=O)c1ccc(NC(=O)c2ccco2)cc1 the results were CRFBP-R2 block 6, PfGluPho inh -3, FAS-TE inh 0, CRFBP-R2 agonist -1, H9c2 protect -3 and aDG glyco act 0.
`COc1ccc(NC(=O)c2ccc(NC(=O)CN3CCN(c4ccccc4O)CC3)cc2)cc1` gave CRFBP-R2 block 0, PfGluPho inh 12, FAS-TE inh 1, CRFBP-R2 agonist -1, H9c2 protect -2 and aDG glyco act 0.
`CCN(CC)c1ccc2cc(-c3nc4ccccc4n3C)c(=O)oc2c1` gave CRFBP-R2 block -239, PfGluPho inh 2, FAS-TE inh -21, CRFBP-R2 agonist 248*, H9c2 protect -2 and aDG glyco act 1.
Screening CCN(CC)c1ccc2cc(-c3nnc(-c4ccccc4)o3)c(=O)oc2c1 returned CRFBP-R2 block -155, PfGluPho inh -5, FAS-TE inh -210, CRFBP-R2 agonist 192*, H9c2 protect 12 and aDG glyco act 1.
COc1ccc(OC)c(N(CC(=O)Nc2cccnc2)S(=O)(=O)c2ccc(OC)c(OC)c2)c1 was read as CRFBP-R2 block -20, PfGluPho inh 0, FAS-TE inh -3, CRFBP-R2 agonist 1, H9c2 protect 50* and aDG glyco act 0.
`COC(=O)c1ccc(/C(O)=C(\C#N)c2nc3ccccc3s2)cc1` gave CRFBP-R2 block 51*, PfGluPho inh -17, FAS-TE inh -1, CRFBP-R2 agonist 43, H9c2 protect -12 and aDG glyco act 0.
For CN(C)S(=O)(=O)c1ccc(C(=O)OCC(=O)Nc2ccc(OC(F)F)cc2)cc1 the results were CRFBP-R2 block 96*, PfGluPho inh 8, FAS-TE inh 4, CRFBP-R2 agonist 3, H9c2 protect -4 and aDG glyco act 0.
For O=C(O)c1cnc(-c2ccccc2)nc1Sc1cccc(Cl)c1 the results were CRFBP-R2 block 16, PfGluPho inh -35, FAS-TE inh 5, CRFBP-R2 agonist 0, H9c2 protect -8 and aDG glyco act 0.
`C/C(=N\NC(=S)Nc1ccc(C)cc1)c1cccc(N)c1` gave CRFBP-R2 block 17, PfGluPho inh 3, FAS-TE inh 4, CRFBP-R2 agonist 179*, H9c2 protect 2 and aDG glyco act 0.
CC(C)(C)c1ccc(OCC(=O)NCc2ccco2)cc1 was read as CRFBP-R2 block -7, PfGluPho inh 7, FAS-TE inh 4, CRFBP-R2 agonist -3, H9c2 protect 1 and aDG glyco act 0.
Screening COc1ccc(-c2csc(N3CCN(S(=O)(=O)c4ccc5c(c4)NC(=O)CO5)CC3)n2)cc1 returned CRFBP-R2 block -2, PfGluPho inh 20, FAS-TE inh 26, CRFBP-R2 agonist -1, H9c2 protect -8 and aDG glyco act 3.
For N#Cc1c(NC(=O)CSc2ncccn2)oc(-c2ccccc2)c1-c1ccccc1 the results were CRFBP-R2 block -17, PfGluPho inh -14, FAS-TE inh 14, CRFBP-R2 agonist 1, H9c2 protect 12 and aDG glyco act 1.
Screening COc1ccc(S(=O)(=O)N2CCCCC2)cc1NC(=O)Cc1ccsc1 returned CRFBP-R2 block 10, PfGluPho inh 20, FAS-TE inh 6, CRFBP-R2 agonist 0, H9c2 protect -8 and aDG glyco act 0.
COc1ccc(OC)c(C2CC(=O)c3c([nH]c(C(=O)OCC4CCCO4)c3C)C2)c1 (stereo unspecified) was read as CRFBP-R2 block 7, PfGluPho inh 1, FAS-TE inh 22, CRFBP-R2 agonist -3, H9c2 protect 71* and aDG glyco act 0.
Screening CC(C)c1ccc(C2C(C(=O)c3ccco3)=C(O)C(=O)N2CCN2CCOCC2)cc1 (stereo unspecified) returned CRFBP-R2 block 3, PfGluPho inh 18, FAS-TE inh 10, CRFBP-R2 agonist 6, H9c2 protect 12 and aDG glyco act 0.
COc1ccc(-c2cc(C(F)(F)F)nc(N3CCOCC3)n2)cc1 was read as CRFBP-R2 block -40, PfGluPho inh 10, FAS-TE inh 23, CRFBP-R2 agonist 1, H9c2 protect -6 and aDG glyco act 0.
For O=C(NCc1ccc(F)cc1)c1cccc2c1C(=O)c1ccc(N3CCC(N4CCCCC4)CC3)cc1S2(=O)=O the results were CRFBP-R2 block -36, PfGluPho inh 15, FAS-TE inh -18, CRFBP-R2 agonist 17, H9c2 protect -4 and aDG glyco act 0.
Screening O=S(=O)(c1ccc(Br)cc1Cl)N1CCN(CCO)CC1 returned CRFBP-R2 block 1, PfGluPho inh -11, FAS-TE inh -1, CRFBP-R2 agonist 0, H9c2 protect -2 and aDG glyco act 0.
`COc1ccc(-c2csc(NC(C)c3nc4cc(C(=O)NCCCO)ccc4n3Cc3ccc(C)cc3)n2)cc1` (stereo unspecified) gave CRFBP-R2 block -9, PfGluPho inh 12, FAS-TE inh 14, CRFBP-R2 agonist 2, H9c2 protect -4 and aDG glyco act 0.
`CCOC(=O)c1cnc(-n2nc(C)cc2C)nc1Nc1ccc(OC)cc1` gave CRFBP-R2 block 6, PfGluPho inh 35, FAS-TE inh 0, CRFBP-R2 agonist 0, H9c2 protect 50* and aDG glyco act 4.
For CCCCCCCCCCCCCCCC[N+](C)(C)Cc1ccc(F)cc1 the results were CRFBP-R2 block -7, PfGluPho inh 25, FAS-TE inh -138, CRFBP-R2 agonist 5, H9c2 protect -18 and aDG glyco act 1.
Screening Cc1cc(N/N=C/c2ccc([N+](=O)[O-])o2)nc2ccccc12 returned CRFBP-R2 block -25, PfGluPho inh -5, FAS-TE inh -9, CRFBP-R2 agonist 12, H9c2 protect 10 and aDG glyco act 8.2*.
Screening c1ccc2c(c1)OCCOCCOCCOCCOc1ccccc1OCCOCCOCCO2 returned CRFBP-R2 block 50*, PfGluPho inh -3, FAS-TE inh -6, CRFBP-R2 agonist 1, H9c2 protect 0 and aDG glyco act 0.
Screening CCOC(=O)C1=NN(c2ccccc2)C2C(=O)N(c3ccccc3OC)C(=O)C12 (stereo unspecified) returned CRFBP-R2 block -22, PfGluPho inh -4, FAS-TE inh 3, CRFBP-R2 agonist -1, H9c2 protect 6 and aDG glyco act 0.
For Cc1cccc(C(=O)NC(=S)N2CCN(C(=S)NC(=O)c3cccc(C)c3)CC2)c1 the results were CRFBP-R2 block 50*, PfGluPho inh 11, FAS-TE inh -6, CRFBP-R2 agonist -1, H9c2 protect 7 and aDG glyco act 0.
Screening COc1ccc(-c2noc(C(=O)NCc3ccc(F)cc3)n2)cc1OC returned CRFBP-R2 block 60*, PfGluPho inh -8, FAS-TE inh 3, CRFBP-R2 agonist 0, H9c2 protect 9 and aDG glyco act 0.

Source: PubChem
